Assay outcomes deposited in PubChem by National Center for Advancing Translational Sciences (NCATS).
FMDV inh – foot and mouth disease virus antiviral activity; Potency, µM (highest dose often 57.9 µM), inactives show at the highest dose activity change, negative = inhibition, most hits filed as inhibitors; actives 1.2% (n = 410,000); FMDV antiviral cell-based qHTS; AID 1159524; calls by dose curve; tested in HEK293T cells; note: read-out not given here; potency is the fitted concentration of half-maximal effect; % is set by controls: 0 for no effect and ±100 for the full control effect; nearly all actives have a fitted effect of over 45% in size
Marburg entry inh – Marburg virus entry inhibition; Marburg virus pseudotyped entry inhibition, cell reporter; Potency, µM (doses to about 37.8 µM), for inactives: at the top dose activity change, negative = inhibition, most hits filed as inhibitors; actives 1.8% (n = 300,000); calls by dose curve; tested in HEK293 cells; note: potency is the fitted concentration of half-maximal effect; % is set by controls: 0 for no effect and ±100 for the full control effect
SARS PLP yeast – SARS-CoV PLP inhibition in yeast. S. cerevisiae expressing SARS-CoV PLpro, growth rescue. Potency, µM (titrated, usually from 32.9 µM), without a hit: at the top dose activity, positive = growth rescue, most hits filed as activators. actives 0.19% (n = 330,000). AID 485353; calls by dose curve; note: potency is the fitted concentration of half-maximal effect; 0% is about no effect; nearly all actives have a fitted effect of over 55% in size
HCV inh – blocks hepatitis C virus | Potency, µM (top dose mostly 41.8 µM), for inactives: top-dose activity change, negative = inhibition, most hits filed as inhibitors | actives 3.4% (n = 340,000) | Huh7.5.1 HCVcc-Cre infection, luciferase reporter, 44 h; active = well fitted inhibition curve with a large enough effect; inconclusive = small, poorly fitted or top-dose-only effect, or another doubt; inactive = no such curve, though single readings can be large or run the other way; note: potency is the fitted concentration of half-maximal effect; % is set by controls: 0 for no effect and ±100 for the full control effect
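Compounds are dispensed onto cells plated 4 h earlier at 1,000 per well, with HCVcc-Cre virus (about 0.5 moi) added next. Following 44 h of culture, luminescent signal is measured for 15 sec after 15 min with substrate at room temperature.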
HCMV antiviral – inhibitors of human cytomegalovirus; activity change, negative = inhibition, % at 57.5 µM; HFF cells, HCMV-luciferase reporter, 72 h; stronger effect = lower value; actives 4.5% (n = 410,000); in the data active = activity change below about -60%; inconclusive = no clear call, values can overlap the other calls; inactive = above about -39%; note: % is set by controls: 0 for no effect and ±100 for the full control effect
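Luciferase read-out from HCMV-luciferase-infected HFFs (MOI 1 PFU/cell) 72 h post infection at 37C; compounds added after 16 h cell attachment; activity normalized between buffer-only basal and Salinomycin (10uM) inhibitor controls.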
Lassa entry inh – blocks Lassa virus binding to or entry into cells | Lassa virus pseudotype entry inhibition, cell reporter | Potency, µM (titrated, usually from 37.9 µM), inactives show top-dose activity change, negative = inhibition, most hits filed as inhibitors | actives 1.2% (n = 300,000) | AID 540256; calls by dose curve; tested in HEK293 cells; note: potency is the fitted concentration of half-maximal effect; % is set by controls: 0 for no effect and ±100 for the full control effect; nearly all actives have a fitted effect of over 50% in size
The depositor's hits bear a star; ? = inconclusive; . = not tested or not shown; ! = repeats disagree; [ ] = dose if it differs, or a comment. Hits are enriched below; roughly 8% of the tested compounds scored in any of these assays.

SMILES	FMDV inh	Marburg entry inh	SARS PLP yeast	HCV inh	HCMV antiviral	Lassa entry inh
COC(=O)C[C@H]1CC[C@@H](NS(=O)(=O)c2ccccc2)[C@@H](CO)O1	-12%	.	.	.	-27	.
Cc1cc(C)c(C#N)c(SCc2nc3ccccc3c(=O)[nH]2)n1	21%	1.1µM*	0%	-4%	-5	3.2µM*
COc1ccccc1Nc1ccncc1[N+](=O)[O-]	4%	.	-1%	6%	-64*	.
COc1ccc(C(=O)NC2CCCc3ccccc32)cc1 (centres undefined)	21%	?	-4%	-9%	-70*	-7%
Cc1cc(Nc2cccc(O)c2)c2ccccc2n1	.	.	-6%	.	.	.
COc1cc(OC)c(OC)cc1/C=N/NC(=O)c1cc(-c2cccn2C)n[nH]1	-1%	-9%	0%	10%	3	-6%
CC(=O)C1(O)CCC2C3CC(C)C4=CC(=O)CCC4(C)C3CCC21C (centres undefined)	.	.	.	.	-16	.
Cc1ccc(NC(=O)CN2C(=O)COc3ccc(S(=O)(=O)N4CCCCCC4)cc32)cc1Cl	-19%	.	.	.	-84*	?
CNC(=O)c1cccc(-c2ccc3ncc(-c4cccc(C(=O)NCCN(C)C)c4)n3n2)c1	.	.	.	.	-30	.
COc1ccc(CNc2oc(COc3ccccc3)nc2C#N)cc1	-13%	2%	-15%	?	5	?
Cc1ccnc(Nc2nc(-c3sc(C)nc3C)cs2)c1	-9%	5.6µM*	.	8.9µM*	-107*	15%[46.1 µM]
COc1cccc(C2/C(=C(/O)c3ccc4c(c3)OCO4)C(=O)C(=O)N2CCN2CCOCC2)c1 (centres undefined)	6%	.	2%	4%	-62*	.
CCS(=O)(=O)c1ccc2oc(SCC(=O)NCCc3ccc(F)cc3)nc2c1	?	-5%[46.1 µM]	0%	-23%	?	-5%
O=C(NCC(c1ccco1)N1CCCCC1)c1ccc([N+](=O)[O-])s1 (centres undefined)	-9%	?	6%	0.56µM*	9	?
O=C1N=NC(c2ccccc2)c2ccccc21 (centres undefined)	.	1%	.	.	.	.
COc1ccc(-c2nn(-c3ccccc3)cc2/C=N/Nc2cccc(C(=O)O)c2)cc1	49%	-14%	-4%	-33%	-61*	-21%
COCCNc1nc(-c2ccccc2CO)c2sc(-c3ccccc3)cc2n1	-10%	.	.	.	.	.
CSc1nsc(SCC(=O)Nc2ccc(O)c(C(=O)O)c2)n1	2%	2%[46.1 µM]	6%	17%	8	20%[46.1 µM]
O=C(C(=O)c1ccc(O)c(O)c1)c1ccc(O)c(O)c1	-5%	25%	.	28%	19	12%[46.1 µM]
Cc1ccc(-n2c(C)nn(Cc3ccc([N+](=O)[O-])cc3)c2=O)cc1	-13%	-10%[46.1 µM]	1%	-12%	-82*	-27%
COc1ccc(C(=O)Nc2ccc(Cl)cc2C(=O)N2CCCC(C)C2)cc1 (centres undefined)	17%	-10%	5%	?	-100*	-3%
COc1ccc(Nc2oc(COc3cccc(C)c3)nc2C#N)cc1	27%	?	-5%	?	-31	11µM*
COc1ccc(S[C@]2(C(=O)NCC(F)(F)F)CC(=O)N[C@@H]2c2ccc(OC)cc2)cc1	.	.	.	.	1	.
Cc1cc(Nc2cccc(Cl)c2)nc2ccc(NC(=O)c3cncc(Br)c3)cc12	-13%	.	.	.	-100*	-21%[46.1 µM]
CCc1ccc2cc(C)cc(C)c2n1	-8%	.	.	.	-13	.
COc1ccc(C(=O)Nc2ccc3nc(N4CCOCC4)sc3c2)cc1OC	-9%	.	-6%	?	88	.
O=C1C(Nc2ccc(O)cc2)=C/C(=N/S(=O)(=O)c2cccs2)c2ccccc21	13µM*	2.5µM*	-2%	3.5µM*	-99*	3.5µM*
